Laboratory results reported in PubChem BioAssay (NCATS).
Inconclusive results are not listed. Entries that show only a call come without a potency. The source made the active and inactive calls. Calls come from the whole dose curve; as a rule, active = well fitted cell-killing curve with a large enough effect; inconclusive = small, poorly fitted or top-dose-only effect, or effect the other way; inactive = no such curve, though single readings can be large or run the other way. Numbered stars: 1 amine (or outer) side, 2 acyl side, 3 side chain; on linkers, the order of the positions; unused ones are H or OH. Bridge positions count the residues as written; N and C are the ends. Square brackets hold non-standard residues; d marks the D form. Peptide text beside a SMILES is read from it. I, II: the chains in the order shown. Actinocin(9to1) = Cc1c2oc3c(C)ccc(C(=O)[*:1])c3nc-2c(C(=O)[*:2])c(N)c1=O; NMeV = CN[CH](C(=O)O)C(C)C; Sar = CNCC(=O)O

Experiment: Quantitative highthroughput screen to assess conditional lethalithy of NOMO1 cells grown in Human Plasma-Like Medium with dialyzed fetal bovine serum (HPLM+ds) (AID 1963878); note: nearly all actives have a fitted effect of over 35% in size
Conditions: NOMO1 AML cells in HPLM+ds, CellTiter-Glo viability, 48 h; series mostly up to 45.8 µM
From the text: Assay Provider: Jason Cantor Ph.D.
Department of Biochemistry
University of Wisconsin-Madison, Madison, WI, USA
Chemical screening studies have identified drug sensitivities across hundreds of cancer cell lines but most putative therapeutics fail to translate. Discovery and development of drug candidates in models that more accurately reflect nutrient levels in human blood is a major challenge. Here we performed high-throughput screens in conventional versus Human Plasma-Like Medium (HPLM) to identify compounds that were "missed" when screening using the artificial culture condition. Sets of conditional anticancer compounds spanned phases of clinical development and included non-oncology drugs were assessed. […] We also traced conditional phenotypes for several chemotherapeutics to availability of HPLM-specific metabolites and confirmed others for compounds whose reported targets are encoded by nonessential genes. Our findings establish generalizable strategies for exploiting conditional lethality in HPLM to reveal therapeutic candidates and mechanisms of action in cancer cells.
Described herein are the results of each viability screens against three cell lines: NOMO1 (an acute myeloid leukemia cell line); P12-Ichikawa (a T-cell acute lymphoblastic leukemia); and SEM (a B-cell ALL). Each assay was screened using 3 different cell culture media: homemade human plasma-Like medium with 10% dialyzed fetal bovine serum (HPLM+ds); RPMI1640 with 10% untreated FBS and 5mM glucose (RPMI+s); and RPMI1640 with 10% dialyzed fetal bovine serum and 5 mM glucose (RPMI+ds).
PROTOCOL TABLE (as described by Inglese J, Shamu CE and Guy RK. 2007)
SEQUENCE No. (e.g., 1, 2, 3, etc.); […] (e.g., Cells, Incubation, Reagent, etc.); VALUE and DESCRIPTION.
1; Cells; 5 uL; white, solid bottom 1536-well Greiner assay plate.
2; Compounds; 23 nL; Kalypsis pin tool (Wako USA) equipped with a 1536-well pin head to transfer to the assay plates.
3; Incubation; 48 hours; 37C incubation.
4; Reagent; 3 uL; CellTiter Glo (Promega).
5; Incubation; 5 min, room temperature
6; Detection; Luminescence, Viewlux PerkinElmer.
NOTES (numbers refer to Sequence numbers above)
1. Briefly, 5 ul of cell reagent was dispensed using a Multidrop Combi Dispenser. The NOMO1 and SEM cells were plated at 500 cells/well and the P12-Ichikawa line at 1000 cells/well.
2. After seeding the cells, 23 nL of MIPE 4.1 library compounds (in DMSO) were added to each plate using a Kalypsys 1536 Pintool dispenser. Bortezomib at final concentration of […] and DMSO were added to each plate as positive and negative controls respectively. For each screen, MIPE 4.1 compounds were added over an eleven-point concentration range […] in 3-fold dilutions.
3. Each plate was covered with a stainless steel gasketed lid to prevent evaporation and incubated for 48 hour at 37C, 95% relative humidity, and 5% CO2.
4-5. Three microliter CellTilter-GloTM luminescent substrate mix (Promega) reagent was added to the assay plate and incubated at room temperature for 5 min.
6. The luminescence signal was measured using a ViewLux (PerkinElmer) multiplate reader with a 2 second exposure time per plate. Data for each compound were normalized as percent viability such that measurements for DMSO and the empty well controls in each plate were defined as 100% and 0%, respectively.
Potency is the fitted concentration of half-maximal effect.

SMILES	Potency
O=C1NC(=O)C(c2cnc3ccccn23)=C1c1cn2c3c(cccc13)CN(C(=O)N1CCOCC1)CC2	inactive
Cn1cc(C=CC(=O)c2cccc(F)c2)cc1C=CC(=O)NO	inactive
Nc1nc2c(ncn2COC(CO)CO)c(=O)[nH]1	23.5 µM (active)
C=CC(=O)Nc1cc2c(Nc3ccc(F)c(Cl)c3)ncnc2cc1C#CC(C)(C)N1CCN(C)CC1	5.26 µM (active)
NCCCCCC(=O)O	inactive
Oc1cc2c(cc1O)C1c3ccc(O)c(O)c3OCC1(O)C2 (stereo not given)	inactive
c1ccc2c(Oc3nc(Nc4ccc(N5CCOCC5)cc4)c4ncn(C5CCCCC5)c4n3)cccc2c1	inactive
O=C1C(c2c(O)[nH]c3ccccc23)=Nc2ccccc21	inactive
C[C@@H]1C[C@H]2[C@@H]3CCC4=CC(=O)C=C[C@]4(C)[C@@]3(Cl)[C@@H](O)C[C@]2(C)[C@@]1(OC(=O)c1ccco1)C(=O)CCl	1.18 µM (active)
CC(C(=O)O)c1cccc(C(=O)c2ccccc2)c1 (stereo not given)	inactive
COc1cc2ncnc(Nc3cccc(Cl)c3)c2cc1OC	4.69 µM (active)
CN(C)c1ccc2cc(C(=O)N[C@@H](CCCN=C(N)CCl)C(=O)NCc3ccccc3)ccc2c1	23.5 µM (active)
COc1ccc(-c2cc3c(C)nc(N)nc3n(C3CCC(OCCO)CC3)c2=O)cn1 (stereo not given)	0.105 µM (active)
COc1ccc(CC2=NN3C([C@@H](CCc4ccccc4)[C@@H](C)O)=NC(C)C3C(=O)N2)cc1OC (stereo not given in full)	inactive
CCC[C@@H](NC(=O)[C@@H]1[C@H]2CCC[C@@H]2CN1C(=O)[C@@H](NC(=O)[C@@H](NC(=O)c1cnccn1)C1CCCCC1)C(C)(C)C)C(=O)C(=O)NC1CC1	inactive
C[C@@H]1[C@H](C)CC[C@]2(C(=O)O)CC[C@]3(C)C(=CC[C@@H]4[C@@]5(C)CC[C@H](O)C(C)(C)[C@H]5CC[C@]43C)[C@@H]12	inactive
CC(C)(C)NC(=O)[C@H]1CN(Cc2cccnc2)CCN1C[C@@H](O)C[C@@H](Cc1ccccc1)C(=O)N[C@H]1c2ccccc2C[C@H]1O	inactive
CC(=CC(=O)Nc1ccccc1C(=O)O)c1ccc2ccccc2c1	inactive
COc1cc2c(Nc3ccc(NC(=O)c4ccccc4)cc3)ncnc2cc1OCCCN1CCOCC1	inactive
CC(C)c1cnn2c(NCc3ccccc3)cc(N[C@@H](CO)[C@H](O)CO)nc12	0.662 µM (active)

SMILES	Potency
NS(=O)(=O)c1cc2c(cc1Cl)NC(C(Cl)Cl)NS2(=O)=O (stereo not given)	inactive
CC(O)=C(C#N)C(=O)Nc1ccc(C(F)(F)F)cc1	inactive
CCC(=O)O[C@]1(C(=O)SCF)[C@H](C)C[C@H]2[C@@H]3C[C@H](F)C4=CC(=O)C=C[C@]4(C)[C@@]3(F)[C@@H](O)C[C@@]21C	inactive
O=P(O)(O)C(O)(Cn1ccnc1)P(=O)(O)O	inactive
Nc1nc(Cl)nc2c1ncn2[C@H]1C[C@H](O)[C@@H](CO)O1	0.132 µM (active)
Cn1c2cc(S(C)=O)sc2c2cnn(Cc3cccc(N)c3)c(=O)c21 (stereo not given)	inactive
CN1C(C(=O)Nc2ccccn2)=C(O)c2sc(Cl)cc2S1(=O)=O	inactive
Cc1cc(-c2nnc3n2CCCCC3)c(C)n1-c1ccccc1	inactive
O=C1NC(=O)C(=Cc2ccc3c(c2)OC(F)(F)O3)S1	inactive
O=C(Nc1cc2cc[nH]c2cn1)c1ccccc1	3.32 µM (active)
O=c1c(O)c(-c2ccc(O)c(O)c2)oc2cc(O)cc(O)c12	inactive
O=C(NCc1ccncc1)C12C[C@H]3C[C@@H](C1)CC(c1ccc(Cl)cc1)(C3)C2	18.7 µM (active)
O=c1c(-c2ccc(O)cc2)coc2cc(OC3O[C@H](CO)[C@H](O)[C@H](O)[C@H]3O)cc(O)c12 (stereo not given in full)	inactive
N#Cc1ccc(C(c2ccc(C#N)cc2)n2cncn2)cc1	inactive
CCOC(=O)c1c(CSc2ccccc2)n(C)c2cc(Br)c(O)c(CN(C)C)c12	inactive
COc1cc(N2CCN(C)CC2)ccc1Nc1nc(N)c(C(=O)c2c(Cl)cccc2Cl)s1	inactive
CC(C)NCC(O)c1ccc(NS(C)(=O)=O)cc1 (stereo not given)	inactive
COc1ccc2cc(-c3nc(-c4ccc(S(C)=O)cc4)[nH]c3-c3ccncc3)ccc2c1 (stereo not given)	inactive
CC(C)(C)c1cnc(CSc2cnc(NC(=O)C3CCNCC3)s2)o1	0.59 µM (active)
Cc1c2oc3c(C)ccc(C(=O)NC4C(=O)NC(C(C)C)C(=O)N5CCCC5C(=O)N(C)CC(=O)N(C)C(C(C)C)C(=O)OC4C)c3nc-2c(C(=O)NC2C(=O)NC(C(C)C)C(=O)N3CCCC3C(=O)N(C)CC(=O)N(C)C(C(C)C)C(=O)OC2C)c(N)c1=O (stereo not given) (I: TVP[Sar][NMeV] / II: TVP[Sar][NMeV]; ester I:1-I:C, II:1-II:C; linker I:N-II:N via Actinocin(9to1); configuration not given here)	inactive
